From PubChem BioAssay come the findings set out here.

Experiment [1] deals with Hepatitis C virus NS3 helicase. Briefly: blockers of NS3h binding to ssDNA – biochemical, fluorescence polarization, LOPAC1280 library, primary screen (AID 687035; in the data active = inhibition above about 37%). Conditions: Purified HCV NS3 helicase, Cy5-dT15 ssDNA binding fluorescence polarization; stronger effect = higher value; concentration not given here. A general note: Fluorescence polarisation rises when a labelled molecule tumbles more slowly, as on binding a larger partner.

Experiment [2] in a line: compounds altering Cy5-DNA-NS3h complex signal – biochemical, LOPAC1280, artefact control for HCV NS3 helicase inhibitor project (AID 687037). To be noted: Cy5-DNA-NS3h complex fluorescence interference counterscreen. (In general: Counterscreens check selectivity or assay interference.)
For experiment [3], the system named is Aerobactin synthetase IucA (Klebsiella pneumoniae). Briefly: inhibition of K. pneumoniae IucA enzyme – biochemical, Tocris library, absorbance (AID 1345561).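 Note: 100% = enzyme without compound and 0% = no enzyme.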 To be noted: purified IucA enzyme assay, absorbance (OD) read-out; stronger effect = lower value;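 tested at 8 µM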.
Experiment [4] is described as follows: viability loss with induced miR-34 in A549 – imaging, A549 dox-inducible miR-34, nuclei and caspase counts, primary screen (AID 1347080;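 active = compounds whose cell count with miR-34 switched on is under 0.7 times the count with it off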). Conditions: A549 miR-34 inducible, Hoechst nuclei count, 48 h.
Experiment [5] in a line: blockers of cellular phospholipid synthesis – cell-based, LOPAC library, screen 4, primary screen (AID 1347384). Conditions: animal cells, phospholipid biosynthesis inhibition screen; at 10 µM.
Experiment [6] in a line: galactose survival enhancers in mitochondrial complex I cybrids – cell-based, galactose medium, ATP luminescence, primary screen (AID 1645843;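 active = z-score of at least 1.8 in each of two replicates, scored against plate mean and spread of sample wells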;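 note: positive z means more ATP and so rescue of galactose-driven cybrid death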). Conditions: complex I mutant cybrid cells, 72 h, stronger effect = higher value.
Experiment [7] is described as follows: P. berghei load reduction in hepatocytes – cell-based, HepG2, luciferase luminescence, HepG2 viability, primary screen (AID 624349; in the data active = parasite load remaining mostly below about 12%, no sharp cut-off; inactive = mostly above about 10%;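 note: 100% = mean of DMSO negative control wells on the same plate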). Conditions: P. berghei liver stage in HepG2, luciferase luminescence, concentration not given here; parasite load remaining: stronger effect = lower value; viability: measured here: HepG2 viability without parasites.
Experiment [8] in a line: MELAS cybrid and Rieske KO viability enhancers – cell-based, MELAS cybrids, Rieske KO mouse fibroblasts, CellTiter-Glo, primary screen (AID 1508586;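 active = mean z-score across replicates of 1.96 or higher in either the MELAS or the Rieske mutant cell line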;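 note: z relative to plate mean and SD of compound and empty wells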). To be noted: low glucose.
Experiment [9] in a line: compounds altering viability of human ES cells (AID 493140).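 Note: cells exposed to compounds for four days before counting.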 To be noted: human embryonic stem cell survival screen; stronger effect = higher value.
[10] abbreviates: stronger effect = lower value, cell number ratio, induced over uninduced.
Where [11] appears, read: measured here: relative caspase fold change +Dox/-Dox.
Setting [12] is: measured here: total cells with miR-34 induction, stronger effect = lower value.
The mark [13] stands for this setting: measured here: total cells without miR-34 induction.
Setting [14] is: MELAS cybrid survival, CellTiter-Glo 48 h, stronger effect = higher value.
Setting [15] is: Rieske KO mouse fibroblast survival, CellTiter-Glo 72 h.

Several values for one entry are separate records, joined by “and”; a condition that tells them apart may be missing. Identical values can stand only once. Activity calls are given as the source filed them. Unless noted, the rule behind the calls is not given here.

As to `CCCCCCCCc1ccc(-c2ccc(C(=O)O)cc2)cc1`, the inhibition in experiment [1] is 0% (inactive). Also, the fluorescence ratio (interference) in experiment [2] is 1 (inactive). Also, in [3], the remaining activity was 95.4% (inactive). The fold change was 0.939 (inactive) and 0.915 (inactive) in experiment [4] (setting [10]); 0.89 and 1.73 in [4] (setting [11]). The cell count is 8400 and 8360 in experiment [4] (setting [12]); 8950 and 9140 in experiment [4] (setting [13]). Also, the compound was classed as inactive in experiment [5]. In addition, the z-score in experiment [6] was 0.205 (inactive) and -0.145 (inactive).
`Nc1ncnc2n[nH]c(Nc3ccc(F)cc3)c12`: the parasite load remaining in [7] was 34.8% (inactive). In experiment [7], this compound came in with a viability of 85.8%. Moreover, the inhibition in [1] was -5% (inactive). In addition, the fluorescence ratio (interference) in experiment [2] is 1 (inactive). Further, the remaining activity in experiment [3] was 105% (inactive). The z-score in experiment [8] (setting [14]) was -0.494 (inactive); in experiment [8] (setting [15]), 0.733; in experiment [6], 0.375 (inactive) and 0.16 (inactive).
`CN(C)CCCSC(=N)N`: the survival in [9] is 12 (inactive). For the same compound, the parasite load remaining in experiment [7] was 63.2% (inactive). The viability in experiment [7] amounted to 78.8%. In experiment [3], the remaining activity is 105% (inactive). In addition, the fold change in experiment [4] (setting [10]) was 0.94 (inactive) and 0.947 (inactive); in experiment [4] (setting [11]) it was 0.889 and 0.696. In addition, the cell count in experiment [4] (setting [12]) is 8690 and 7530; in experiment [4] (setting [13]) it was 9240 and 7950. Also, the values for the z-score in experiment [8] (setting [14]), in experiment [8] (setting [15]) and in [6] were 0.388 (inactive), -0.104 and -0.34 (inactive), respectively.
As to `Clc1ccc2c(c1)N=C(N1CCNCC1)c1ccccc1N2`, the inhibition in experiment [1] was -2% (inactive). Further, in [2], the fluorescence ratio (interference) is 1 (inactive). The remaining activity in experiment [3] was 102% (inactive). Further, the fold change in experiment [4] (setting [10]) was 1.02 (inactive) and 0.994 (inactive); in experiment [4] (setting [11]) it was 1.15 and 0.797. In addition, the cell count in experiment [4] (setting [12]) is 7100 and 7380; in experiment [4] (setting [13]), 6990 and 7420. In experiment [5], the compound was called inactive. The z-score in experiment [6] is -0.785 (inactive) and -0.84 (inactive).

By inhibition is commonly meant the change of the read-out against control, counted positive when it falls. By remaining activity is commonly meant the signal under treatment as a percentage of the control signal. A word on the viability: it is a read-out of living cells in per cent, often relative to untreated cells.
